In PubChem BioAssay (NCI):
The panel holds about 83,000 compounds, 20% with a hit somewhere; the sample as a whole holds those more often.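 Growth was measured after 48 h exposure to one concentration of compound in 96-well plates. Values under 10 count as active.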 Active and inactive are the calls of the source.

Test system: EKVX NSCLC
Assay: NCI-60 one-dose screen, 48 h (100 = growth as untreated, 0 = no growth, -100 = all killed)
Conditions: 10 µM unless noted
Description: Growth inhibition of the EKVX human Non-Small Cell Lung tumor cell line is measured as a screen for anti-cancer activity. Cells are grown in 96 well plates and exposed to the test compound for 48 hours. Compounds are tested at a single concentration, which is 10^-5 M for most compounds. The reported endpoint is percent growth (GI% or GIPRCNT), where numbers from 0 - 100% represent growth inhibition, and numbers from -100% - 0 represent cell death. For example, a value of 40 represents 60% growth inhibition. A value of 0 means no net growth occurred over the course of the experiment. A value of -40 indicates 40% of cells at the beginning of the experiment died by the end of the experiment. A value of -100 means all cells are dead at the end of the experiment.
NCI-60 Human Tumor Cell Lines Screen was performed using the standard one-dose NCI protocol, which is described in more detail at https://dtp.cancer.gov/discovery_development/nci-60/default.htm.
Compounds with GIPRCNT values below 10 were considered active. Activity score was based on GIPRCNT using the following formula: […]
Score is 0 for GIPRCNT values of 100 or above, 50 for GIPRCNT values of 0, and 100 for GIPRCNT values of -100.

SMILES | growth
O=C(/C=C/c1ccco1)Nc1ncc(Cc2cc(Cl)ccc2Cl)s1 | 34.2% (inactive)
Cc1ncc(C(=O)Nc2ccc(CN3CCN(C)CC3)c(C(F)(F)F)c2)cc1C#Cc1cnc(N)c2ccc(C#N)cc12 | 50.4% (inactive)
CCCCCCCCCCOC(=O)c1nn(C(C)=O)c2cc(C)c(C)cc12 | 91.6% (inactive)
CC(=O)O[C@H]1CC[C@]2(C)[C@H]3CC=C4[C@@H]5CC(C)(C)CC[C@]5(C(=O)N5CCN(CCC#N)CC5)CC[C@@]4(C)[C@]3(C)CC[C@H]2C1(C)C | 65.8% (inactive)
COc1ccc2cc(C(=O)N3CCC([C@@H](C)C(=O)NCc4ccc5c(c4)OCO5)CC3)[nH]c2c1 | 73.4% [50 µM] (inactive)
Cc1sc2nc(NCCN)[nH]c(=O)c2c1C | 89.6% (inactive)
Cc1ccc(O)c(NC(=O)c2cccc(Nc3ccnc(C(F)(F)F)c3)c2)c1 | 41.7% (inactive)
O=S(=O)(N=C1C(Cl)=C(Cl)C(=NS(=O)(=O)c2ccccc2)C(Cl)=C1Cl)c1ccccc1 | 107% (inactive)
Cc1cccc(N2C(=O)/C(=C/C(Cl)=C/c3ccc([N+](=O)[O-])cc3)SC2=S)c1C | -3.56% (active)
COc1ccc(-c2cc(-c3cccnc3)nc3sc4c(N)c(C(C)=O)c(-c5ccccc5)nc4c23)cc1OC | 87.4% (inactive)
O=CN1N=C(c2cccc(Nc3ccnc4cc(Cl)ccc34)c2)CC1c1ccc(Cl)cc1 (stereo not given) | 49.1% (inactive)
O=C1/C(=C/c2c[nH]c(=O)[nH]c2=O)SC(=S)N1Cc1ccccc1 | 74.6% (inactive)
C#CCOc1cccc(Nc2ncnc3c2ncn3C2CCN(C(=O)CCl)C2)c1 (stereo not given) | 5.11% (active)
CCn1cc(C(=O)N/N=C/c2cccc(F)c2)c(=O)c2cc(F)c(N3CCNC(C)C3)c(F)c21 (stereo not given) | 50.7% (inactive)
COC1C(O)CC(OC2CC(OC3CC(O[C@@H]4C(=O)c5c(cc6cc(OC7CC(OC8CC(O)C(O)C(C)O8)C(O)C(C)O7)c(C)c(O)c6c5O)CC4[C@H](OC)C(=O)C(C)=O)OC(C)C3O)OC(C)C2O)OC1C (stereo not given in full) | 3.71% (active)
CC1(/C=C/c2ccc(-c3ccccc3)cc2)CCn2cnc3ncnc(c32)N1O (stereo not given) | 17.6% (inactive)
Nc1cc(Br)cc2c1[nH]c(=O)c1ccccc12 | 82% (inactive)
Clc1ccc(-c2nc(C(Cl)Cl)nc3cc(-c4ccccc4)nn23)cc1 | -12.8% (active)
CC1=Nc2cnc(Nc3ccc(N4CCCCC4)cc3)nc2Nc2ccccc21 | 68.8% (inactive)
COc1cc(/C=N/NC(=O)c2ccc(-n3cc(-c4ccccc4)nn3)cc2)cc(OC)c1OC | 91.1% (inactive)

SMILES | growth
Cn1c(C#N)ccc1-c1ccc(F)c(NC(=O)c2ccc(F)cc2)c1 | 82.2% (inactive)
CN1CCN(c2ccc(NC3=CC(=O)c4ncncc4C3=O)cc2)CC1 | -87.1% (active)
Cc1c(O)cc(-c2cnc(N/N=C/c3ccccc3)s2)c(O)c1C | 87.2% (inactive)
Cc1ccc2nc(-c3ccc(C(=O)N/N=C/c4ccc([N+](=O)[O-])cc4)cc3)[nH]c2c1 | 108% (inactive)
C=CC(CC(c1ccccc1)(c1ccccc1)c1ccccc1)N(CC)CC (stereo not given) | 75.7% (inactive)
COc1ccc(C2CC(c3ccccc3)=NN2C(=O)c2cc(OC)c(OC)c(OC)c2)cc1O (stereo not given) | 46.7% (inactive)
C#Cc1cccc(NC(=O)C2CCCCN2C(=O)CCl)c1 (stereo not given) | 19.6% [8.25 µM] (inactive)
CCOC(=O)/C=C1\S/C(=N\Nc2cc(=O)[nH]c3ccc(Br)cc23)N(c2ccccc2)C1=O | 97.2% (inactive)
CC(=O)N1N=C(c2ccc(Nc3nc(Nc4ccc(F)cc4)nc(Nc4ccc(F)cc4)n3)cc2)CC1c1ccc(N(C)C)cc1 (stereo not given) | 47.5% (inactive)
C/C(Cc1ccc(Cl)cc1)=C(\c1ccc(OCCN2CCCCCC2)cc1)c1ccc(OC(=O)c2ccccc2)cc1 | 78.8% (inactive)
C=C1C(=O)O[C@@H]2C3C(=C(C)CC[C@@H]12)CC1O[C@]13C (stereo not given in full) | 91.5% [6.75 µM] (inactive)
CCOC(=O)C#Cc1c(C(=O)OCC)nnn1[C@@H]1O[C@H](COC)[C@@H](OC)[C@H]1OC | 107% (inactive)
Cc1ccc(Cc2cnc(NC(=O)/C=C/c3ccc(C)o3)s2)cc1 | 49.7% (inactive)
COc1cc(/C=C/C(=O)c2cc(OC)c(OC)c(OC)c2)ccc1Oc1nc2c(c(=O)n(C)c(=O)n2C)n1C | 1.98% (active)
CN(C)Cc1ccc(NC(=O)c2cncc(C#Cc3cnc(N)c4ncccc34)c2)cc1C(F)(F)F | 89.4% (inactive)
CS(=O)(=O)Nc1cc(-c2ccc3ncnc(Nc4ccc5c(cnn5Cc5ccccc5F)c4)c3c2)cnc1Cl | 52.2% (inactive)
COc1cc(OC)c2c(=O)c3c(CC=C(C)C)cc(OC)c(O)c3oc2c1 | 89.6% (inactive)
CC1(C)CC[C@]23CC[C@]4(C)[C@H](CC[C@@H]5[C@@]6(C)CCNCC(C)(C)[C@@H]6CC[C@]54C)[C@H]2[C@H]1OC3 | 109% (inactive)
O=C(O)CCCCCCCCCCN1C(=O)/C(=C2/C(=O)N(CC(=O)O)c3ccc(Br)cc32)SC1=S | 97.2% (inactive)
COc1ccc(CNc2ccc3nc(NC(=O)CN4CCCCCC4)sc3c2)cc1 | 80.1% (inactive)
